Records with an inconclusive call do not appear. The source made the active and inactive calls. Rule for the calls, unless noted: active = hit-call score of the fitted dose curve at least 0.9, where 1 is the maximum; inactive = score below 0.9.
Experiments:
[1] = read-out: E-selectin (Homo sapiens) (UniProt P16581); experiment: BSK_SAg_Eselectin: BioMAP Diversity Plus: SAg Assay for Eselectin Biomarker Activity (AID 2283091); settings: primary human HUVEC with PBMC; actives raise or lower the signal
Method in brief: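 Endpoint values derive from bidirectional fitting relative to DMSO, using ELISA-measured E-selectin in a human vascular co-culture (umbilical vein endothelium plus PBMC) sampled 24 h after dosing.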

[2] = read-out: Monokine induced gamma interferon (MIG), CXCL9 (gene 4283); experiment: BSK_SAg_MIG: BioMAP Diversity Plus: SAg Assay for Monokine induced gamma interferon (MIG) Biomarker Activity (AID 2283092); settings: primary human HUVEC with PBMC; actives raise or lower the signal
Method in brief: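 Values reflect bidirectional fitting of ELISA-measured MIG against DMSO vehicle, taken 24 h after dosing of a co-culture of human umbilical vein endothelial cells and peripheral blood mononuclear cells.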

[3] = BSK_SAg_PBMCCytotoxicity: PBMC Cytotoxicity Assessment in the BioMAP Diversity Plus: SAg Assay (AID 2283093); settings: primary human HUVEC with PBMC;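 note: PBMC viability measured as Alamar Blue reduction fluorescence at 546/580 nm; fitted both ways against DMSO so a hit may be loss or gain of signal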;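 for AC50: PBMC superantigen activated with SEB plus TSST-1 one hour after compound addition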
Method in brief: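 Alamar Blue reduction (6 h, 546/580 nm) reports PBMC cytotoxicity after 90 h superantigen activation (SEB, TSST-1; 20 ng/mL final each) with 1 h compound pre-treatment. Gain or loss of signal fitted versus DMSO.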

[4] = read-out: Interleukin-8 (IL8), CXCL8 (gene 3576); experiment: BSK_SAg_IL8: BioMAP Diversity Plus: SAg Assay for Interleukin-8 (IL8) Biomarker Activity (AID 2283094); settings: primary human HUVEC with PBMC; actives raise or lower the signal
Method in brief: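 Chemicals were dosed onto a human endothelial–PBMC co-culture, and IL-8 was quantified by ELISA after 24 h. Both increases and decreases were fitted relative to DMSO.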

[5] = BSK_SAg_SRB: Viability Assessment in the BioMAP Diversity Plus: SAg Assay (AID 2283096); settings: primary human HUVEC with PBMC;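 note: cells read one day after compound addition; hits may be either gain or loss of signal compared with DMSO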
Method in brief: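 This overt-cytotoxicity endpoint quantifies protein in human endothelial/PBMC co-cultures at 24 h using SRB absorbance (560 nm) after trichloroacetic acid fixation. Values reflect signal change from the DMSO negative control, fitted bidirectionally.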

[6] = BSK_SAg_Proliferation: Cell Proliferation Assessment in the BioMAP Diversity Plus: SAg Assay (AID 2283095); settings: primary human HUVEC with PBMC;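 note: relative cell number as total protein by SRB absorbance in sub-confluent culture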
Method in brief: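 Absorbance of sulforhodamine B at 560 nm reports total protein in a human vascular endothelial/PBMC co-culture after 96 h chemical exposure. Gain or loss of signal is fitted in both directions against DMSO.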

[7] = biological target: human CYP1A1, CYP1A1 (gene 1543) (UniProt P04798); experiment: NVS_ADME_hCYP1A1: NovaScreen (NVS) CYP450-related Enzyme Activity (ADME) Assay for human CYP1A1 (AID 2283100; active = hit-call score of the fitted dose curve at least 0.9, where 1 is the maximum)
Method in brief: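 Inhibition of recombinant CYP1A1 turnover was assessed fluorometrically in a biochemical format 1 h after compound exposure. Testing began at 10 uM in duplicate and progressed to concentration series reaching 20 uM, with on-plate positive and negative controls.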

[8] = biological target: human CYP2B6, CYP2B6 (gene 1555) (UniProt P20813); experiment: NVS_ADME_hCYP2B6: NovaScreen (NVS) CYP450-related Enzyme Activity (ADME) Assay for human CYP2B6 (AID 2283101; active = hit-call score of the fitted dose curve at least 0.9, where 1 is the maximum)
Protocol: NVS_ADME_hCYP2B6 is a biochemical, single-readout assay that uses extracted gene-proteins in a cell-free assay. Measurements were taken 1 hour after chemical dosing in a 96-well plate.NVS_ADME_hCYP2B6 is one of one assay component(s) measured or calculated from the NVS_ADME_hCYP2B6 assay. It is designed to make measurements of enzyme activity, a form of enzyme reporter, as detected with fluorescence intensity signals by Fluorescence technology.Data from the assay component NVS_ADME_hCYP2B6 was analyzed into 1 assay endpoint. This assay endpoint, NVS_ADME_hCYP2B6, was analyzed in the positive analysis fitting direction relative to Acetonitrile as the negative control and baseline of activity. Using a type of enzyme reporter, loss-of-signal activity can be used to understand changes in the enzymatic activity as they relate to the gene CYP2B6. Furthermore, this assay endpoint can be referred to as a primary readout, because this assay has produced multiple assay endpoints where this one serves a enzymatic activity function. To generalize the intended target to other relatable targets, this assay endpoint is annotated to the cyp intended target family, where the subfamily is xenobiotic metabolism.
Binding assays used specific radioligands (tritiated, iodinated) with non-radioactive competitive displacement ligands in agonist or antagonist protocols (as indicated) and various reference compounds and inhibitors to titrate specific binding to receptors and transporters. Most enzyme assays (CYPs, kinases, phosphatases, proteases, HDACs) used recombinant protein and specific substrates (fluorescence mostly, some colorimetric and radioactive) and inhibitors, followed by a biochemical separation of substrate and product. All assays for the biochemical HTS were initially run in duplicate at a single concentration (10 uM for CYP450 assays and 25 uM for all others). […] Each assay was run with positive and negative controls, and concurrent controls on every plate. The follow-up (secondary) screen tested active chemical-pairs in concentration series, as well as a few additional assays not tested in the primary screen, some selected negative inactives, and several cases re-run in the concentration series for confirmatory purposes.

[9] = biological target: human CYP1A2, CYP1A2 (gene 1544) (UniProt P05177); experiment: NVS_ADME_hCYP1A2: NovaScreen (NVS) CYP450-related Enzyme Activity (ADME) Assay for human CYP1A2 (AID 2283102; active = hit-call score of the fitted dose curve at least 0.9, where 1 is the maximum;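 for AC50: fluorescence from turnover of a fluorogenic substrate by recombinant insect-cell CYP1A2; potency for inhibition since loss of fluorescence marks reduced CYP1A2 activity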)
Method in brief: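 Inhibition scored as decrease in fluorescent product versus acetonitrile negative control. Enzyme: insect-cell recombinant human CYP1A2, substrate-specific, cell-free. Reading at 0.5 h; 10 uM duplicate initial screen with positive and negative controls on every plate.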

[10] = biological target: human CYP19A1, CYP19A1 (gene 1588) (UniProt P11511); experiment: NVS_ADME_hCYP19A1: NovaScreen (NVS) CYP450-related Enzyme Activity (ADME) Assay for human CYP19A1 (AID 2283098; active = hit-call score of the fitted dose curve at least 0.9, where 1 is the maximum)
Method in brief: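 Compounds were first screened at 10 uM in duplicate against purified enzyme, with a fluorogenic substrate and fluorescence intensity detection after 0.5 h. Inhibition appears as reduced signal against acetonitrile control.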

Measured: AC50

human CYP2B6, CYP2B6 (gene 1555), sequence (P20813 whole entry, looked up): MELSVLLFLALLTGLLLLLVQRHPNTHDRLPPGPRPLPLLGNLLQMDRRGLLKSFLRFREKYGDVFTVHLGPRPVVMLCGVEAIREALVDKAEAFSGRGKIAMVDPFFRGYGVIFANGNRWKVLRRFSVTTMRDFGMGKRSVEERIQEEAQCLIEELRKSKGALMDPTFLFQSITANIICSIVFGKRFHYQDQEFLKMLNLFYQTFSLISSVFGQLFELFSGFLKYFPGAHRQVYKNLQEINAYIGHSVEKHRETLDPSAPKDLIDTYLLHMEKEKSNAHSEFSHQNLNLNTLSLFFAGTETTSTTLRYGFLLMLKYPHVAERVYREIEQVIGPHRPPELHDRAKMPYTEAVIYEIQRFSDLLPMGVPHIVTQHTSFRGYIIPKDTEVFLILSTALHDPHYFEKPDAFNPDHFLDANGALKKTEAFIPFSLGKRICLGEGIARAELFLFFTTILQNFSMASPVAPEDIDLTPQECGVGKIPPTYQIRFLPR
human CYP1A1, CYP1A1 (gene 1543), sequence (P04798 whole entry, looked up): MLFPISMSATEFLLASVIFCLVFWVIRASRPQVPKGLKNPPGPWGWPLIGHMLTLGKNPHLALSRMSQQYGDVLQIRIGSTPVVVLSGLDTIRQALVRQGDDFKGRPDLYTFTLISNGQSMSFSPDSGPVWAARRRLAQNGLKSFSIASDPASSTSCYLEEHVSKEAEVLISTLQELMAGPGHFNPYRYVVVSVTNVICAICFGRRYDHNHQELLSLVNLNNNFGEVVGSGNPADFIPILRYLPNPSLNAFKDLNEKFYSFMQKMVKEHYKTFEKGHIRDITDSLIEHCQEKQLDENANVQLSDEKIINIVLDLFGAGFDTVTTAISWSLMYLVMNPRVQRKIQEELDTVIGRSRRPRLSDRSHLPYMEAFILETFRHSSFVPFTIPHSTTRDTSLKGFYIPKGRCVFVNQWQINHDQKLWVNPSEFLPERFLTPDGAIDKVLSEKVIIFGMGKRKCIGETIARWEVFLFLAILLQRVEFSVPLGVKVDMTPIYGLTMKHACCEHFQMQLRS
E-selectin (Homo sapiens), sequence (P16581 whole entry, looked up): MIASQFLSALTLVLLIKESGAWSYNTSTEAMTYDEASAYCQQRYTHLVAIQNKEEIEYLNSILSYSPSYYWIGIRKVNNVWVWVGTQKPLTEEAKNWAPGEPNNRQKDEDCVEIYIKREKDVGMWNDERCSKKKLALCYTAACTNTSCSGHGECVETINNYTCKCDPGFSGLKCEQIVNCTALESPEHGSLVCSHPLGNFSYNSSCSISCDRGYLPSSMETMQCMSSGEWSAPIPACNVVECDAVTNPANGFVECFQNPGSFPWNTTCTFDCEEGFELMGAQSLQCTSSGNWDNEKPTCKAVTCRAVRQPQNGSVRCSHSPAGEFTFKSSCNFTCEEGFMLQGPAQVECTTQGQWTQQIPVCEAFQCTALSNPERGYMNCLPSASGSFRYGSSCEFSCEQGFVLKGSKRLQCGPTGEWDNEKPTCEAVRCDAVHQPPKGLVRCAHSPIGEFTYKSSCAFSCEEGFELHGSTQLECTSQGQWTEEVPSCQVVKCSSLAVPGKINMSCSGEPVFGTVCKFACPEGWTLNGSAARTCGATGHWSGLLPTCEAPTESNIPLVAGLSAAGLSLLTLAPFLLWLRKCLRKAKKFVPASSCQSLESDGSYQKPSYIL
human CYP1A2, CYP1A2 (gene 1544), sequence (P05177 whole entry, looked up): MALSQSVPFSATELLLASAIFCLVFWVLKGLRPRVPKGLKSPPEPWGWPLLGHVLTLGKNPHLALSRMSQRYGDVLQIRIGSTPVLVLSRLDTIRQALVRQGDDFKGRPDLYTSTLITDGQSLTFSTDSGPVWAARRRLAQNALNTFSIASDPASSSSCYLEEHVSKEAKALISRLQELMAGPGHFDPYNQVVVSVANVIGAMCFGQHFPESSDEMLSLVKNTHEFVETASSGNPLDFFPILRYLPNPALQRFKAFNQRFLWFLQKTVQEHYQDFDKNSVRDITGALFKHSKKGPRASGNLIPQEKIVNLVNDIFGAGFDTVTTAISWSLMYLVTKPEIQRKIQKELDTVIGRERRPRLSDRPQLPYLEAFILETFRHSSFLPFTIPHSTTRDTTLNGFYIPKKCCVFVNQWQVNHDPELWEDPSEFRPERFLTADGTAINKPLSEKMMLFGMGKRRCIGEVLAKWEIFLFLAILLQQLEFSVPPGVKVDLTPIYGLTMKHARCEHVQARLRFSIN
human CYP19A1, CYP19A1 (gene 1588), sequence (P11511 whole entry, looked up): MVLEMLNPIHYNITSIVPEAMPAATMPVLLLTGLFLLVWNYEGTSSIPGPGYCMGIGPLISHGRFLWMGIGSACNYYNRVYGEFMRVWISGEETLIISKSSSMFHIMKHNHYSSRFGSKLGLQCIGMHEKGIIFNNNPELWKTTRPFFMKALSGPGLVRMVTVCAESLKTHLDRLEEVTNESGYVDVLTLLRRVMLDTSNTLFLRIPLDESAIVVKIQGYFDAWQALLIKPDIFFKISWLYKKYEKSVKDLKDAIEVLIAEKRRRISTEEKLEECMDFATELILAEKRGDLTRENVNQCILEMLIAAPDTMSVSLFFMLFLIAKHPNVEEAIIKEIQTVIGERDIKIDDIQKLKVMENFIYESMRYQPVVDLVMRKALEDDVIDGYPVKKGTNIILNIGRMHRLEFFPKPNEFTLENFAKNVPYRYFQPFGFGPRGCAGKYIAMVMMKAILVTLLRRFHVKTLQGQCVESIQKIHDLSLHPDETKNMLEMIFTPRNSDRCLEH

c1ccc2c(c1)oc1ccccc12
inactive: [1] | [2] | [3] | [4] | [5]

CC(C)(OOC(C)(C)c1ccccc1)c1ccccc1
active: [2] 31.3 µM | [3] 27 µM | [4] 30.2 µM | [6] 16.4 µM

Cn1cc(-c2ccccc2)c(=O)c(-c2cccc(C(F)(F)F)c2)c1
inactive: [1] | [2] | [3] | [4] | [5]

CCOC(=O)[C@]1(c2ccccc2)Oc2ccccc2[C@@H]1N
inactive: [1] | [2] | [4] | [7]
active: [3] 24.3 µM | [6] 31.3 µM | [8] 0.269 µM | [9] 5.07 µM

Oc1ccccc1Cl
inactive: [2] | [3] | [4] | [6] | [5]

C[N+](C)(C)CC1CO1 (centres undefined)
inactive: [1] | [2] | [3] | [4] | [5]

c1ccc(NNc2ccccc2)cc1
inactive: [2] | [3] | [4]

CCN(CC)CCO
inactive: [2] | [3] | [4]

O=C(Oc1ccc(Br)cc1)N1CCN2CCC1CC2
inactive: [2] | [3] | [4]

Cc1cccc(N)c1N
inactive: [1] | [2] | [3] | [4] | [5]
active: [9] 6.94 µM

CC(C)(C)C(O)(CCc1ccc(Cl)cc1)Cn1cncn1 (centres undefined)
not listed: [5] | [10]
inactive: all other assays above

CN(C)c1ccc(C(=O)c2ccc(N(C)C)cc2)cc1
inactive: [1] | [2] | [3] | [4]
active: [6] 0.578 µM | [5] 14.6 µM

Nc1ccc(N=Nc2ccccc2)cc1
active: [8] 0.261 µM
not listed: [5] | [10]
inactive: all other assays above

CC(C)(O)c1cnn2c(-c3ccc(F)c(-c4c(F)cccc4C#N)c3)cnc2n1
inactive: [2] | [6] | [5]
active: [3] 7.8 µM | [4] 4.31 µM

[As]#[In]
inactive: [2] | [3] | [4] | [6] | [5]

c1ccc(N=Nc2ccccc2)cc1
inactive: [2] | [3] | [4] | [5]

c1ccc2c(c1)-c1cccc3cccc-2c13
inactive: [2] | [3] | [6]
active: [4] 32.2 µM | [9] 7.21 µM

[Cl-].[Cl-].[Hg+2]
active: [3] 31 µM | [7] 14.3 µM | [8] 9.16 µM | [9] 0.998 µM
inactive: [2] | [4] | [5]

C=CCc1ccc2c(c1)OCO2
inactive: [2] | [3] | [4] | [6] | [5]

Nc1ccc(Cc2ccc(N)cc2)cc1
active: [8] 0.719 µM
not listed: [1] | [9] | [10]
inactive: all other assays above

CN(C)[C@@H]1C(=O)C(C(N)=O)=C(O)[C@@]2(O)C(=O)C3=C(O)c4c(O)cccc4[C@@](C)(O)[C@H]3C[C@@H]12
inactive: [2] | [3] | [4] | [6] | [5]

COC(=O)c1ccccc1N
inactive: [2] | [3] | [4] | [5]

CCCCCCCCn1sccc1=O
inactive: [7]
active: [2] 14.2 µM | [3] 3.84 µM | [4] 13.4 µM | [5] 20.8 µM | [8] 0.975 µM | [9] 5.97 µM

O=C(Nc1ccccc1)c1ccccc1I
not listed: [1] | [8] | [10]
inactive: all other assays above

Oc1ccc2ccc3cccc4ccc1c2c34
active: [2] 36.7 µM | [3] 8.38 µM | [4] 36.1 µM | [6] 6.09 µM | [5] 30.4 µM | [7] 2.84 µM | [9] 0.275 µM

O=C(O)C1C2CCC(O2)C1C(=O)O (centres undefined)
active: [5] 25.6 µM
inactive: [2] | [3] | [4]

CC(C)N(Cc1ccccc1)C(=O)C(C)(C)C
inactive: [2] | [3] | [4] | [5]

O=C(N[C@H](c1ccccc1)[C@@H]1CN2CCC1CC2)c1c(Cl)ccc(C(F)(F)F)c1Cl
inactive: [2] | [5]
active: [3] 14.7 µM | [4] 20.2 µM

[O-][Cl+]O
inactive: [2] | [3] | [4] | [5]

CC(C)COC(=O)c1ccccc1C(=O)OCC(C)C
active: [3] 37 µM | [9] 7.52 µM
inactive: [2] | [4]

CN(C)c1ccccc1
inactive: [2] | [3] | [4] | [6] | [5]

N#CC(Br)(Br)C(N)=O
inactive: [2] | [3] | [4] | [6] | [9]

CCN(CC)N=O
inactive: [2] | [3] | [4] | [5]

CN(C)C(=O)Nc1ccc(Cl)cc1
active: [6] 20 µM | [9] 6.62 µM
inactive: [2] | [3] | [4]

CCCCOC(=O)c1ccccc1C(=O)OCc1ccccc1
active: [4] 20 µM | [6] 20 µM | [5] 10.8 µM | [9] 6.71 µM
inactive: [2] | [3]

Clc1ccccc1Cl
inactive: [2] | [3] | [4] | [10]

CS(=O)(=O)NC(=O)c1cc(Oc2ccc(C(F)(F)F)cc2Cl)ccc1[N+](=O)[O-]
inactive: [2] | [3] | [4] | [6] | [5] | [10]

O=C1CCCO1
inactive: [2] | [3] | [4] | [5]

COP(=S)(OC)SCN1C(=O)c2ccccc2C1=O
active: [7] 3.41 µM | [8] 0.766 µM | [9] 3.71 µM
not listed: [1] | [10]
inactive: all other assays above

Nc1ccc(Cl)cc1N
inactive: [2] | [3] | [4] | [6] | [5]
active: [9] 7.31 µM

CCCCCCCCOC(=O)c1ccc(C(=O)OCCCCCCCC)c(C(=O)OCCCCCCCC)c1
inactive: [2] | [3] | [4] | [5]

From PubChem BioAssay (EPA / NIEHS)
